Laboratory results published in PubChem BioAssay (Tox21).
Results filed as inconclusive are left out. A call without a number means that no potency is given here. Calls of active or inactive are those of the source. Calls follow the shape of the dose curve; as a rule, active = well fitted cell-killing curve with a large enough effect in the repeat runs; inconclusive = weak or mixed curves, or effect the other way; inactive = flat fitted curve, though single readings scatter.

assay: qHTS assay to identify small molecule antagonists of the constitutive androstane receptor (CAR) signaling pathway - cell viability counter screen (AID 1224837); conditions: HepG2-CYP2B6-hCAR viability, CellTiter-Fluor, 23 h, co-treated with 50 nM CITCO; series mostly up to 92.4 µM; also: nearly all actives have a fitted effect of over 45% in size
Text: National Center for Advancing Translational Sciences [NCATS]
NIH Chemical Genomics Center [NCGC]
U.S. Environmental Protection Agency [EPA]
National Institutes of Environmental Health Sciences [NIEHS]
National Toxicology Program [NTP]
U.S. Food and Drug Administration [FDA]
The constitutive androstane receptor (CAR) is a nuclear receptor which regulates multiple drug metabolizing enzymes (DMEs) and transporters. Activating CAR will generally increase the transcription and subsequent translation of CYP2B6 and CYP3A4. These two DMEs represent about 50% of the drug metabolizing potential in the body. When CAR is deactivated, the metabolizing potential in the body will decrease, subsequently increasing the toxicity in the body or lowering the therapeutic potential of a pro-drug. Recently, there have also been studies performed indicating CARs role in energy metabolism and cancer therapy. Therefore, inhibiting CARs activity could have a potential effect on diabetes and cancer. Identifying environmental toxins and compounds which modulate CAR, through the use of the Tox21 10K compound collection, will be an important step in determining the toxicity and potential therapeutic effects these factors will have on the human body. To differentiate true CAR antagonists from cytotoxic substances, the assay is multiplexed with a cell viability assay.
Tox21 Assay Protocol Summary:
A double-stable (hCAR and CYP2B6-2.2kb) transfected cell line, derived from human hepatoma (HepG2) cells, was utilized for the duration of the quantitative high-throughput screens. The HepG2-CYP2B6-hCAR cells were dispensed at 2500 cells/4 uL/well in 1536-well white solid bottom plates using a Multidrop Combi. After the assay plates were incubated at 37 C/5% CO2 for 4 hrs, 23 nL of compounds at 15 concentrations (from 5-48 columns) or positive control (from 1 to 4 columns) were transferred to the assay plates using a Pintool station. One uL of CITCO (final concentration = 50 nM) was added, using a Flying Reagent Dispenser, inside each well. After a 23 hr incubation period at 37 C/5% CO2, 1 uL of CellTiter-Fluor reagent was added into each well of the assay plates using a Flying Reagent Dispenser. The fluorescence intensity in the plates was then measured using a ViewLux plate reader.

SMILES | Potency | activity change, negative = cytotoxicity
CC(C)(C)c1ccc(CCC=O)cc1 | inactive | 
Nc1cccc2c(=O)[nH][nH]c(=O)c12 | inactive | 
C[C@H](N)C(=O)N[C@@H](C)C(=O)NC1[C@H]2CN(c3nc4c(cc3F)c(=O)c(C(=O)O)cn4-c3ccc(F)cc3F)C[C@@H]12 (stereo not given in full) | inactive | 
CC(O)C(C)O (stereo not given) | inactive | 
CC/C=C\CCO | inactive | 
COc1cc(C)c(Cc2cnc(N)nc2N)cc1OC | inactive | 
C=CCCC | inactive | 
CCC(C)CCCC(C)(C)O (stereo not given) | inactive | 
Oc1ccc(Oc2ccccc2)cc1 | inactive | 
O=c1[nH][nH]c2ccccc12 | inactive | 
O=Cc1ccc(Cl)c([N+](=O)[O-])c1 | inactive | 
CCC1=C(C)CN(C(=O)NCCc2ccc(S(=O)(=O)NC(=O)NC3CCC(C)CC3)cc2)C1=O (stereo not given) | inactive | 
CCCCCCCCCCCCSCCOCCO | inactive | 
Cc1cc(SC2=C(O)C[C@@](CCc3ccc(N)cc3)(C(C)C)OC2=O)c(C(C)(C)C)cc1CO | inactive | 
CC(C)Oc1ccccc1O | inactive | 
O=S(=O)(O)c1cc(Cl)c(Cl)cc1Cl | inactive | 
O=C(O)c1ccccc1-n1cc(C(=O)O)c(=O)c2cc(Nc3c(F)cc(F)cc3Cl)c(Cl)cc21 | inactive | 
CCOC(C)OCC | inactive | 
CC(C(=O)O)c1ccc2c(c1)Cc1cccnc1O2 (stereo not given) | inactive | 
CC1(C)CC(=O)CC(C)(C)N1 | inactive | 

SMILES | Potency | activity change, negative = cytotoxicity
CC(=O)Nc1ccccc1O | inactive | 
CC(C)(C)NCC(O)COc1ccc(NC(=O)NC2CCCCC2)cc1 (stereo not given) | inactive | 
C=CC(O)CCCCC (stereo not given) | inactive | 
CC(=O)CC/C=C(\C)CC/C=C(\C)CC/C=C(\C)CCC=C(C)C | inactive | 
C(/C=C/C=C/Nc1ccccc1)=Nc1ccccc1 | inactive | 
CCC(C)C1N=C(C)C(C)S1 (stereo not given) | inactive | 
CC(C)NC(=O)c1ccccc1N | inactive | 
S=c1[nH][nH]c(=S)s1 | inactive | 
FC1(F)C(F)(F)C(F)(F)C2(F)C(F)(C1(F)F)C(F)(F)C(F)(F)C1(F)C(F)(F)C(F)(F)C(F)(F)C(F)(F)C12F (stereo not given) | inactive | 
Cc1c(-c2cccnc2)c2ccccc2n1CCCCC(=O)O | inactive | 
c1ccc(-c2ccc(-c3ccccc3)cc2)cc1 |  | -2.21% [at 19 µM] (inactive)
O=C(O)c1cc(C(=O)O)c(C(=O)O)cc1C(=O)O | inactive | 
c1ccc(CCNc2nc(-c3ccccc3)cs2)cc1 | inactive | 
C1=COCCC1 | inactive | 
C[C@]12CCC(=O)C=C1[C@@H]1C[C@@H]1[C@H]1[C@@H]3[C@@H]4C[C@@H]4[C@@]4(CCC(=O)O4)[C@@]3(C)CC[C@@H]12 | inactive | 
CC(C)CCCCCCCOC(=O)c1ccc(C(=O)OCCCCCCCC(C)C)c(C(=O)OCCCCCCCC(C)C)c1 | inactive | 
CCCCCO | inactive | 
CC(COc1ccccc1)NC(C)C(O)c1ccc(O)cc1 (stereo not given) | inactive | 
CC(C)CC(C)(C)C | inactive | 
Clc1cccc(C(c2ccc3nc[nH]c3c2)n2ccnc2)c1 (stereo not given) | inactive | 
